Six1-Eya2 blk: qHTS Assay for Inhibitors of the Six1/Eya2 Interaction; Homeobox protein SIX1 (Homo sapiens) + Protein phosphatase EYA2 (Homo sapiens), …; AlphaScreen GST-Six1/His-Eya2 binding, biochemical; hits give low values; activity change, % (test concentration not listed); 360,000 compounds, 0.56% hits; AID 651725, 2012; in the data active = activity change below about -65%; inconclusive = mostly about -30% to -63%
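Six1/Eya2 binding was read as AlphaScreen signal after compounds were pinned into GST-Six1 plus His-tagged Eya2 (5X stock 250/500 nM) in pH 8.0 Tris/NaCl/TCEP buffer, beads added, then incubated 1 h, 37 C, dark.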
B2AR arrestin: qHTS assay of beta-arrestin-biased ligands of beta2-adrenergic receptor; Beta-2 adrenergic receptor (Homo sapiens), P07550; beta-arrestin recruitment to beta2AR, cell-based reporter; Potency, µM (highest dose often 46.1 µM), usual class: activators; 330,000 compounds, 0.02% hits; note: nearly all actives have a fitted effect of over 65% in size
Target sequence (P07550 whole entry, looked up): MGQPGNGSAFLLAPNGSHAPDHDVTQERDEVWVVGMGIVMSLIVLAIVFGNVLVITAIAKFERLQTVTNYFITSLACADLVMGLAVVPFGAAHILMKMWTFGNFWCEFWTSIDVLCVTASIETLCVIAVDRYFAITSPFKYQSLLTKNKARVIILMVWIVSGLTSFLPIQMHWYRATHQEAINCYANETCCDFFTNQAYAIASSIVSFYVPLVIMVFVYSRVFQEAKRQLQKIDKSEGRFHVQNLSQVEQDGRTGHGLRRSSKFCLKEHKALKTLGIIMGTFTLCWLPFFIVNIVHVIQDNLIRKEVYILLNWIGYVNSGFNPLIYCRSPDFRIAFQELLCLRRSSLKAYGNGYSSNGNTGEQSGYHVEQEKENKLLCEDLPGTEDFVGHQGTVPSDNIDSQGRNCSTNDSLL
CtBP-E1A inh: qHTS Assay for Inhibitors of the CtBP/E1A Interaction. AlphaScreen GST-E1A/His-CtBP binding, 1536-well; hits give low values. activity change, % (concentration not given with the values). 340,000 compounds, 0.49% hits. AID 651724, 2012; in the data active = activity change below about -65%; inconclusive = mostly about -30% to -63%
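GST-E1A and His-tagged CtBP (125 nM each as 5X stock) were preincubated with pin-transferred compound for 2 h at 37 °C in the dark, then glutathione donor and nickel acceptor beads were added for 1 h before AlphaScreen reading.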
Eya2 phos inh: qHTS Assay for Inhibitors of the Phosphatase Activity of Eya2 | recombinant Eya2, OMFP fluorescence dephosphorylation (OMFP is methylfluorescein phosphate) | Protein phosphatase EYA2 (Homo sapiens), O00167 | Potency, µM (highest dose often 76.9 µM), most hits filed as inhibitors | 330,000 compounds, 0.006% hits
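Eya2 (0.2 uM) preincubated 10 min at ambient with compound, then OMFP substrate added at 50 uM; 10 min reaction in 50 mM HEPES pH 7.5, 50 mM NaCl, 5 uM MgCl2, 0.05% BSA, 1 mM DTT. Fluorescence read at Ex 485/Em 525 nm.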
L3MBTL1 block: qHTS Assay for the Inhibitors of L3MBTL1 | Lethal(3)malignant brain tumor-like protein 1 (Homo sapiens), Q9Y468 | Potency, µM (doses to about 57.1 µM), actives largely listed as inhibitors | AlphaScreen L3MBTL1–H3K9me1 peptide binding | 230,000 compounds, 0.66% hits; note: nearly all actives have a fitted effect of over 60% in size
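AlphaScreen proximity signal between nickel-chelate acceptor and streptavidin donor beads (final 10 ug/mL) reports binding of 50 nM L3MBTL1 to 75 nM biotin-H3 K9me1 peptide; complex incubated with compounds 30 min at room temperature; cefsulodin titration as control.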
Large screens that a line does not name were inactive; ! = not confirmed by another sample. Compounds with a hit are over-represented: about 0.9% of the library has one in this group of screens. Unless noted, calls come from the whole dose curve; as a rule, active = well fitted curve in the direction sought with a large enough effect; inconclusive = small, poorly fitted or top-dose-only effect, or another doubt; inactive = no such curve, though single readings can be large; an effect the other way counts as inactive or inconclusive.

CC1(O)CC2CC1C(C(=O)O)C2C(=O)O (stereo unspecified)	none (no result: B2AR arrestin, Eya2 phos inh, L3MBTL1 block)
COCc1cc(CN2CCN(C)CC2)c(O)c2ncccc12	Six1-Eya2 blk -91.7, CtBP-E1A inh -93.5 (no result: L3MBTL1 block)
CC(C)CC(=O)Nc1ncc([N+](=O)[O-])s1	none (no result: L3MBTL1 block)
COc1ccc(OC)c(/C=C/C(=O)OCC(=O)N2CCCC2)c1	none (no result: CtBP-E1A inh)
C/C(=N\Nc1ncc(Cl)cc1Cl)c1ccccn1	Six1-Eya2 blk -86.9, CtBP-E1A inh -66.2
Cc1ccccc1-c1nn(-c2ccc(F)cc2F)cc1CNCCCN(C)C	none
Cc1[nH]n(-c2ccccc2)c(=O)c1N=Nc1ccc2c(c1)OCCO2	L3MBTL1 block inconclusive
COc1ccccc1NC(=O)CN1C(=O)COc2ccc(S(=O)(=O)N3CCOCC3)cc21	none (no result: L3MBTL1 block)
Cc1cc(C=O)c(C)n1-c1ccc(Cl)c(C(=O)O)c1	Six1-Eya2 blk inconclusive, L3MBTL1 block 3.98µM
CCC(C(=O)NCCc1ccc(S(N)(=O)=O)cc1)c1ccccc1 (stereo unspecified)	none (no result: B2AR arrestin, Eya2 phos inh, L3MBTL1 block)
Cc1ccc(S(=O)(=O)/N=C2\C=C(Nc3cccc(C(=O)O)c3)C(=O)c3ccccc32)c(C)c1	Six1-Eya2 blk inconclusive, CtBP-E1A inh -81.9 (no result: L3MBTL1 block)
CCN(CC)c1ccc(/C=N/NC(=S)NC)c(O)c1	Six1-Eya2 blk -89.6, CtBP-E1A inh inconclusive (no result: L3MBTL1 block)
CC(=O)c1ccc(OC(=O)CCc2ccccc2)cc1	Six1-Eya2 blk -79, CtBP-E1A inh inconclusive
CC1(c2nnnn2Cc2ccccc2)CCC(=O)N1Cc1ccco1 (stereo unspecified)	none (no result: B2AR arrestin, Eya2 phos inh, L3MBTL1 block)
COc1ccc(C(CCN2CCCC(C)C2)c2c(OC)cc(OC)c3c(-c4ccccc4)cc(=O)oc23)cc1 (stereo unspecified)	none (no result: L3MBTL1 block)
CC1COc2ccccc2N1S(=O)(=O)c1ccc(Cl)cc1 (stereo unspecified)	CtBP-E1A inh -66.5
O=C(C[C@H]1C[C@H]2c3cc(NS(=O)(=O)c4ccc(F)cc4)ccc3O[C@H]2[C@H](CO)O1)NCc1ccncc1	none (no result: B2AR arrestin, Eya2 phos inh, L3MBTL1 block)
Cc1ccc(NC(=S)NNC(=O)c2nn(C)cc2Cl)cc1	none
CC(C)N1CCC(N2CCN(C3CCCC3)CC2CCO)CC1 (stereo unspecified)	none (no result: CtBP-E1A inh)
CC(C)CC(N)c1csc(Nc2ccc(S(C)(=O)=O)cc2)n1 (stereo unspecified)	none (no result: B2AR arrestin, Eya2 phos inh, L3MBTL1 block)
O=S(c1cc(Cl)cc(Cl)c1O)c1cc(Cl)cc(Cl)c1O	Six1-Eya2 blk -91.8 (no result: B2AR arrestin, Eya2 phos inh, L3MBTL1 block)
Cc1cc(C)cc(NC(=O)CN2C(=O)COc3ccc(S(=O)(=O)N4CCCC4)cc32)c1	none (no result: CtBP-E1A inh, L3MBTL1 block)
C/C(=N\Nc1ncnc2sc(C)c(C)c12)c1ccccn1	Six1-Eya2 blk -73.4, CtBP-E1A inh -94.0 (no result: L3MBTL1 block)
COc1ccc(S(=O)(=O)N(C)C)cc1NC(=O)CSC(C)C(=O)Nc1cc(C)on1 (stereo unspecified)	none (no result: CtBP-E1A inh)
COC(=O)c1ccccc1NC1=C/C(=N\S(=O)(=O)c2ccc(C(=O)O)cc2)c2ccccc2C1=O	Six1-Eya2 blk inconclusive, CtBP-E1A inh -80.3 (no result: L3MBTL1 block)
Cc1[nH]c(N=Nc2ccccc2)nc1N=Nc1ccccc1	Six1-Eya2 blk inconclusive, CtBP-E1A inh -66, L3MBTL1 block inconclusive
O=C1C(=Cc2ccc(Br)o2)C(=O)c2ccccc21	Six1-Eya2 blk inconclusive, L3MBTL1 block 3.2µM
O=C1CC(=O)N(Cc2ccco2)C(=O)N1	Six1-Eya2 blk inconclusive, L3MBTL1 block 3.16µM
Cc1[nH]n(-c2ccccc2)c(=O)c1N=Nc1c(O)cc(S(=O)(=O)N(C)C)c2ccccc12	L3MBTL1 block 7.94µM
Cc1cc(=O)oc2c(CN3CCCC3)c(O)c(Cl)cc12	none (no result: L3MBTL1 block)
CC(C)(C)c1ccc(OCCCn2ccnc2)cc1	Eya2 phos inh inconclusive
CCOc1cccc(/C=N/NC(=O)c2cccnc2)c1O	Six1-Eya2 blk inconclusive (no result: CtBP-E1A inh)
COc1ccc(Cc2nc3ccc(C(=O)N4CCN(C)C(C)C4)cc3o2)cc1OC (stereo unspecified)	none (no result: L3MBTL1 block)
CN[C@H](CC(C)C)C(=O)N[C@H]1C(=O)N[C@@H](CC(N)=O)C(=O)N[C@@H]2C(=O)N[C@H]3C(=O)N[C@H](C(=O)N[C@H](C(=O)O)c4cc(O)cc(O)c4-c4cc3ccc4O)[C@H](O)c3ccc(c(Cl)c3)Oc3cc2cc(c3O[C@@H]2O[C@H](CO)[C@@H](O)[C@H](O)[C@@H]2O[C@H]2C[C@](C)(N)[C@H](O)[C@H](C)O2)Oc2ccc(cc2Cl)[C@H]1O	none (no result: Six1-Eya2 blk, B2AR arrestin, CtBP-E1A inh, L3MBTL1 block)
COc1ccc2c(c1)-c1c(ssc1=S)C(C)(C)N2C(=O)CSC1=NCCS1	Six1-Eya2 blk inconclusive, CtBP-E1A inh inconclusive, L3MBTL1 block inconclusive
O=C(Nc1cccc(Br)c1)C1CCCC1	none (no result: B2AR arrestin, CtBP-E1A inh, Eya2 phos inh, L3MBTL1 block)
COc1cccc(NC(=O)NC2(C(=O)N3CCN(C)CC3)CCCCC2)c1	none (no result: L3MBTL1 block)
CN(CC(=O)NCC(c1ccco1)N1CCCCC1)S(=O)(=O)c1ccc(Cl)cc1 (stereo unspecified)	none
OCC[C@@H]1C[C@H](O)[C@@H](O)[C@]2(OCc3cc(C(F)(F)F)ccc32)O1	none (no result: B2AR arrestin, Eya2 phos inh, L3MBTL1 block)
Oc1c(CN2CCOCC2)cc(COCc2ccccc2)c2cccnc12	Six1-Eya2 blk -91.5, B2AR arrestin 5.8µM, CtBP-E1A inh -88.2, L3MBTL1 block inconclusive
COc1cc(OC)c2c(-c3ccccc3)cc(=O)oc2c1C(CCN1CCCC(C)C1)c1ccc(N(C)C)cc1 (stereo unspecified)	Six1-Eya2 blk -67.0 (no result: CtBP-E1A inh, L3MBTL1 block)
NC(COCc1ccccc1)c1csc(Nc2ncccn2)n1 (stereo unspecified)	Six1-Eya2 blk -80.9, CtBP-E1A inh -85.0 (no result: B2AR arrestin, Eya2 phos inh, L3MBTL1 block)
COc1c2c(c(OC)c3c1c(=O)c1ccccc1n3C)OCO2	none (no result: B2AR arrestin, Eya2 phos inh, L3MBTL1 block)
COc1ccc(/C=C/C(=O)O)cc1	none
Cc1cc(C(=O)N/N=C/c2c(CO)cnc(C)c2O)c2ccccc2n1	Six1-Eya2 blk -92.0, CtBP-E1A inh -99.3 (no result: L3MBTL1 block)
CN(C)S(=O)(=O)c1ccc(C(=O)NC(=O)CSc2nncs2)cc1	none
COc1cc(/C=N/Nc2ncnc3sc4c(c23)CCC4)ccc1O	Six1-Eya2 blk -67.9, CtBP-E1A inh -82.7
Cc1ccc(C(=O)Oc2cc(C)n(C)c(=O)c2)cc1	Six1-Eya2 blk -94.5
Cc1ccc(NC(=O)CN2C(=O)S/C(=C/c3ccc(-c4cc(C(=O)O)ccc4C)o3)C2=O)cc1C	none (no result: L3MBTL1 block)
O=C1C(=C(c2ccccc2)c2ccccc2)Nc2ccccc21	Six1-Eya2 blk -70.3, CtBP-E1A inh inconclusive (no result: L3MBTL1 block)
Cc1ccccc1/C=N/NC(=O)Cn1cnc([N+](=O)[O-])n1	none (no result: L3MBTL1 block)
COCCN1CN(S(=O)(=O)c2ccccc2)c2nc3ccccc3nc21	Six1-Eya2 blk -82
C(=N\Nc1nc2ccccc2[nH]1)/c1cccc2cccnc12	Six1-Eya2 blk -83.6, L3MBTL1 block inconclusive (no result: CtBP-E1A inh)
O=C(Cn1cnc([N+](=O)[O-])n1)N/N=C/c1ccccc1O	Six1-Eya2 blk -92.4, CtBP-E1A inh -94.7, L3MBTL1 block inconclusive
Oc1ccc2ccccc2c1C=Nc1ccccc1Br	none (no result: CtBP-E1A inh)

From PubChem
